Measurements published in PubChem BioAssay (Tox21).
Inconclusive results are not listed. Active and inactive are the calls of the source. Unless noted, the call rests on the fitted dose curve; in most records, active means well fitted curve in the direction sought with a large enough effect in the repeat runs; inconclusive means weak or mixed curves; inactive means no such curve, though single readings can be large; an effect the other way counts as inactive or inconclusive.

Legend:
[1] = qHTS assay for small molecule agonists of the p53 signaling pathway (AID 651631; calls by dose curve; further: nearly all actives have a fitted effect of over 15% in size)
Outline: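 Stably transfected HCT-116 cells (beta-lactamase behind p53 response elements) get compounds after a 5 h settling period; 16 h later at 37 °C, FRET substrate is loaded and fluorescence read after 2 h.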

[2] = qHTS assay for small molecules that induce genotoxicity in human embryonic kidney cells expressing luciferase-tagged ATAD5 (AID 651632); further: nearly all actives have a fitted effect of over 15% in size
Outline: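 A rise in luciferase signal from ATAD5-tagged HEK293T cells marks genetic stress. Cells were exposed to compounds for 16 hr at 37C, 5% CO2, then luciferase was quantified after a 30 min room-temperature incubation with Amplite.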

[3] = qHTS assay for small molecule agonists of the p53 signaling pathway - cell viability (AID 651633; calls by dose curve;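 further: p53RE-bla HCT reporter cells with a stable beta-lactamase p53 reporter; series mostly up to about 83 µM; nearly all actives have a fitted effect of over 30% in size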)
Outline: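 p53RE-bla cells, seeded at 4,000 per well and rested 5 h at 37 C/5% CO2, received compounds in DMSO for 16 h at 37 C. CellTiter-Glo was then added, and luminescence was read after 30 min at room temperature to gauge cytotoxicity.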

[4] = qHTS assay for small molecules that induce genotoxicity in human embryonic kidney cells expressing luciferase-tagged ATAD5 - cell viability (AID 651634; calls by dose curve; further: nearly all actives have a fitted effect of over 25% in size)
Outline: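 Cytotoxicity counter-readout: after 15.5 hr compound treatment at 37C, live-cell protease activity in ATAD5-luciferase HEK293T cells measured by CellTiter-Fluor fluorescence, 30 min development at 37C.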

[5] = qHTS assay for small molecule disruptors of the mitochondrial membrane potential - cell viability (AID 720634; calls by dose curve;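 further: human HepG2 liver cancer cells; series mostly up to about 83 µM; nearly all actives have a fitted effect of over 20% in size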)
Outline: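 Cytotoxicity was quantified from ATP content by CellTiter-Glo luminescence in the same wells as the MMP dye read-out. HepG2 (2,000 cells/well) were plated overnight and exposed to compounds for 1 hr at 37 C.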

[6] = qHTS assay to test for compound auto fluorescence at 590 nm (red) in HepG2 cells (AID 720674)
Outline: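 Rose Bengal sodium served as the red fluorophore standard. HepG2 monolayers (overnight attachment, MEM with 10% FBS) were exposed to test compounds for 1 hr at 37 C and read at Ex 540/Em 590 nm.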

[7] = qHTS assay to test for compound auto fluorescence at 460 nm (blue) in HEK293 cells (AID 720678)
Outline: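 Blue read-out at excitation 405 nm and emission 460 nm follows overnight compound exposure of HEK293 cells at 37C in 5% CO2. Activity is given as auto fluorescence equivalency to triamterene.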

[8] = qHTS assay to test for compound auto fluorescence at 590 nm (red) in HEK293 cells (AID 720679)
Outline: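 Red channel, Ex/Em 540/590nm; signal expressed as equivalency to Rose Bengal sodium. HEK293, 2,000 cells/well, 10% dialyzed FBS; 23 nL compound pinned after 4-5 hr attachment; overnight 37C/5% CO2 before reading.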

[9] = qHTS assay to test for compound auto fluorescence at 535 nm (green) in HEK293 cells (AID 720680)
[10] = qHTS assay to test for compound auto fluorescence at 460 nm (blue) in HEK293 cell free culture (AID 720681)
Outline: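 Test compounds were pinned into cell-free culture medium (DMEM with 10% FBS) and fluorescence was read directly at Ex/Em 405/460 nm. Signals were expressed as fluorescence equivalents of triamterene, with DMSO vehicle as control.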

[11] = qHTS assay to test for compound auto fluorescence at 535 nm (green) in HEK293 cell free culture (AID 720682)
Outline: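 Using fluorescein as calibrant, autofluorescence was quantified at 485/535 nm in cell-free DMEM containing 10% FBS after pintool addition of compound or vehicle.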

[12] = qHTS assay to test for compound auto fluorescence at 590 nm (red) in HEK293 cell free culture (AID 720683)
Outline: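 Tox21 10K library compounds were pinned into cell-free DMEM with 10% FBS and fluorescence was read at excitation 540 nm. Activity is expressed as Rose Bengal sodium equivalency.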

[13] = qHTS assay to test for compound auto fluorescence at 590 nm (red) in HepG2 cell free culture (AID 720684)
Outline: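 Readout: intrinsic compound fluorescence at 590 nm emission after 540 nm excitation, scaled to Rose Bengal sodium. Matrix was cell-free MEM with 10% FBS; DMSO vehicle wells served as control.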

[14] = qHTS assay to test for compound auto fluorescence at 535 nm (green) in HepG2 cell free culture (AID 720686)
[15] = qHTS assay to test for compound auto fluorescence at 460 nm (blue) in HepG2 cells (AID 720687)
Outline: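 Cells (2,000/well in MEM with 10% FBS) attached overnight at 37 C, then were exposed to compound or DMSO for 1 hr at 37 C, 5% CO2. Fluorescence read at Ex/Em 405/460 nm, expressed as triamterene-equivalent signal.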

[16] = molecular target: Glucocorticoid receptor (Homo sapiens) (UniProt P04150); test: qHTS assay to identify small molecule agonists of the glucocorticoid receptor (GR) signaling pathway (AID 720691; active means well fitted activation curve with a large enough effect in the signal ratio in the repeat runs, not every such curve was filed as active; the % refers to the signal ratio)
Outline: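 Agonist-mode qHTS in HeLa cells stably expressing a glucocorticoid-response-element beta-lactamase reporter. Fluorescence intensity read with FRET substrate (2 h, room temperature) after 18 h compound treatment at 37 C.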

[17] = molecular target: Glucocorticoid receptor (Homo sapiens) (UniProt P04150); test: qHTS assay to identify small molecule antagonists of the glucocorticoid receptor (GR) signaling pathway (AID 720692; active means well fitted inhibition curve with a large enough effect in the signal ratio in the repeat runs, not every such curve was filed as active; the % refers to the signal ratio)
Outline: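 Inhibition of dexamethasone-driven (5 nM final) beta-lactamase expression was measured in GRE-reporter HeLa cells over 18 h at 37C. Fluorescence was read after 2 h with the B/G FRET substrate at room temperature.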

[18] = qHTS assay to test for compound auto fluorescence at 535 nm (green) in HepG2 cells (AID 720675)
[19] = qHTS assay to test for compound auto fluorescence at 460 nm (blue) in HepG2 cell free culture (AID 720685)
Outline: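 Cell-free plates of MEM plus 10% FBS received 23 nL compound or DMSO vehicle; blue-channel (405/460 nm) intensity scored against triamterene as reference fluorophore.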

[20] = qHTS assay for small molecule disruptors of the mitochondrial membrane potential (AID 720635)
Outline: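 HepG2 cells (2,000/well) attached overnight at 37C, then took compound for 1 hr at 37C, 5% CO2. Mito-MPS dye was added for 30 min; fluorescence was read at 490/535 nm (monomers) and 540/590 nm (aggregates).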

Measured: Potency

Chain of Glucocorticoid receptor (Homo sapiens) (P04150 whole entry, looked up): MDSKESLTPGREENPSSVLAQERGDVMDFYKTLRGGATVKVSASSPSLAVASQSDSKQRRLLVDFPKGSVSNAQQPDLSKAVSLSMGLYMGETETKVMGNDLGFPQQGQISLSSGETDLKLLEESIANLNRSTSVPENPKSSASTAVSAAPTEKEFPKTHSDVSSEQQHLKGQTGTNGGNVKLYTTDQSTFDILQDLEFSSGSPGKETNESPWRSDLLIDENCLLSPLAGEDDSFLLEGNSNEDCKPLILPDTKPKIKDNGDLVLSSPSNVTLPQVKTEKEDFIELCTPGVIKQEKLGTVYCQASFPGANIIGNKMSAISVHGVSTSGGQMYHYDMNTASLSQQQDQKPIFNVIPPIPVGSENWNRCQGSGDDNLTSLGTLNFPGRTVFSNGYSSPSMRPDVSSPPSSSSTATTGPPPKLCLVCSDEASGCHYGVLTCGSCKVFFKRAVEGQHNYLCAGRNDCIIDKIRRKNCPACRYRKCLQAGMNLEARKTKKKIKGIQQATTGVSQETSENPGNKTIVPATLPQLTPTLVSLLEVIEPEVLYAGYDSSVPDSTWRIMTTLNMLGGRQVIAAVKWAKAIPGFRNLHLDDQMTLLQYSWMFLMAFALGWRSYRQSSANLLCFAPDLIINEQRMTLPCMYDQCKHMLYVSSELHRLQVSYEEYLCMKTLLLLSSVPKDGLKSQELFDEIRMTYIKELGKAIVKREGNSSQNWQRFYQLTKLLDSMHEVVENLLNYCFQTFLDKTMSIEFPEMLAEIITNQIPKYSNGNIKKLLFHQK

Cc1ccc2c(c1)c1c3n2CCNC3CCC1 (stereo unspecified)
inactive: [1] | [2] | [3] | [4] | [5] | [6] | [7] | [8] | [9] | [10] | [11] | [12] | [13] | [14] | [15] | [16] | [17]

CCNC(=O)NCCCOc1cccc(CN2CCCCC2)c1
inactive: [1] | [2] | [3] | [4] | [5] | [6] | [18] | [7] | [8] | [9] | [11] | [12] | [13] | [19] | [14] | [15] | [16]

CCCC(C)CC (stereo unspecified)
inactive: [1] | [2] | [3] | [4] | [5] | [6] | [18] | [8] | [9] | [11] | [12] | [13] | [19] | [14] | [15]

CCCCOC(=O)[C@@H](C)Oc1ccc(Oc2ccc(C(F)(F)F)cn2)cc1
inactive: [1] | [2] | [3] | [4] | [20] | [6] | [18] | [7] | [8] | [9] | [11] | [12] | [13] | [19] | [14] | [16]

FC(F)(F)c1ccc(Cl)cc1Cl
inactive: [1] | [2] | [3] | [4] | [5] | [6] | [18] | [8] | [9] | [10] | [11] | [12] | [13] | [14] | [15] | [16] | [17]

C[N+](C)(C)CC(O)CCl (stereo unspecified)
inactive: [1] | [2] | [3] | [4] | [6] | [18] | [7] | [8] | [9] | [10] | [11] | [12] | [13] | [19] | [14] | [15] | [16] | [17]

CCNC(=O)/C=C/c1cccc(Br)c1
inactive: [1] | [2] | [3] | [4] | [5] | [7] | [8] | [9] | [10] | [11] | [12] | [13] | [14] | [15] | [16]

CCCCC(=O)N(C)C
inactive: [1] | [2] | [3] | [4] | [6] | [18] | [7] | [8] | [9] | [10] | [11] | [12] | [13] | [19] | [14] | [15] | [16] | [17]

CCCCOC(=O)C(C)OC(=O)CCC (stereo unspecified)
inactive: [1] | [2] | [3] | [4] | [6] | [18] | [7] | [8] | [9] | [10] | [11] | [12] | [13] | [14] | [15] | [16]

O=C1CC[C@H](C(=O)N2CCCCC2)N1
inactive: [1] | [2] | [3] | [4] | [20] | [6] | [18] | [7] | [8] | [9] | [10] | [11] | [12] | [19] | [14] | [16]

CC(=O)Nc1ncc([N+](=O)[O-])s1
inactive: [1] | [2] | [3] | [4] | [5] | [6] | [18] | [7] | [8] | [9] | [11] | [12] | [13] | [19] | [14] | [15] | [16]

CCC(=O)OCCC(C)CCC=C(C)C (stereo unspecified)
inactive: [1] | [2] | [3] | [4] | [5] | [6] | [7] | [8] | [9] | [10] | [11] | [12] | [13] | [19] | [14] | [15]

CC(C)SCc1ccco1
inactive: [1] | [2] | [3] | [4] | [5] | [6] | [7] | [8] | [9] | [10] | [11] | [12] | [13] | [19] | [14] | [15]

CCCCCC1Nc2cc(C(F)(F)F)c(S(N)(=O)=O)cc2S(=O)(=O)N1 (stereo unspecified)
inactive: [1] | [2] | [3] | [4] | [6] | [18] | [7] | [8] | [9] | [10] | [11] | [12] | [13] | [19] | [14] | [15] | [16]

COc1cc(C=O)ccc1OC(=O)C(C)C
inactive: [1] | [2] | [3] | [4] | [20] | [7] | [8] | [9] | [10] | [11] | [12] | [14] | [15] | [16] | [17]
